Structures are written as SMILES. About 83,000 compounds went through this panel and 20% of them were active in at least one assay; those are over-represented in the sample as a whole.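 Single-concentration screen, 48 h exposure, 96-well plates. Endpoint: percent growth. Below 10 = active.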 Unmarked numbers belong to inactive results. Activity calls are given as the source filed them. *1 amine or outer side, *2 acyl side, *3 side chain or, on linkers, in order; H or OH if unused. Where a SMILES comes first, the peptide text is derived from it. [ ]: non-standard residue; d: D form. The star is where a group is joined. X5 = CCC(=O)CC1CC(C)CC(C(=O)[*:2])N1[*:1]; X4 = CCCCCCCCC(C)C(=O)*; Aib = CC(C)(N)C(=O)O; X6 = CC(CN(C)CCO)N*

The test system of the test is BT-549 breast. The experiment in a line: NCI-60 one-dose screen, 48 h (100 = growth as untreated, 0 = no growth, -100 = all killed). The note with it: 10 µM unless noted. As for the experimental part: Growth inhibition of the BT-549 human tumor cell line is measured as a screen for anti-cancer activity. Cells are grown in 96 well plates and exposed to the test compound for 48 hours. Compounds are tested at a single concentration, which is 10^-5 M for most compounds. The reported endpoint is percent growth (GI% or GIPRCNT), where numbers from 0 - 100% represent growth inhibition, and numbers from -100% - 0 represent cell death. For example, a value of 40 represents 60% growth inhibition. A value of 0 means no net growth occurred over the course of the experiment. A value of -40 indicates 40% of cells at the beginning of the experiment died by the end of the experiment. A value of -100 means all cells are dead at the end of the experiment.
NCI-60 Human Tumor Cell Lines Screen was performed using the standard one-dose NCI protocol, which is described in more detail at https://dtp.cancer.gov/discovery_development/nci-60/default.htm.
Compounds with GIPRCNT values below 10 were considered active. Activity score was based on GIPRCNT using the following formula: […]
Score is 0 for GIPRCNT values of 100 or above, 50 for GIPRCNT values of 0, and 100 for GIPRCNT values of -100.
As for `NC(=Nc1nc(-c2ccccn2)cc2ccccc12)c1ccccn1`, the growth is 23.3%. For the molecule `CCCCCCCCCCCC[n+]1ccc(CCCCCCCCC)cc1`, the growth is -27.3% (active). For the molecule `C/C(=N/NC(N)=S)c1ccc(C)cc1`, the growth is 105%. For the molecule `Oc1c(Cl)cc(Cl)cc1C=NCC1CCC(CN=Cc2cc(Cl)cc(Cl)c2O)CC1` (stereo not given), the growth is 90.4%.

As for `N#CC1c2ccccc2C=CN1C(=O)CCCl` (stereo not given), the growth was 92.1%. For the molecule `Cc1oc2c(C)c3oc(=O)cc(C)c3cc2c1CCl`, the growth was 68.8%. As for `CC1(C)N=c2cc3c(cc2N1c1ccc(Cl)cc1)=Nc1ccccc1N3c1ccc(Cl)cc1`, the growth was 44%. For `CC(C)(C)c1ccc(O)c(Br)c1`, the growth is 102%. As for `CCCOC(=O)c1nc(N(CC2CCCCC2)C(=O)NC)sc1/N=C/c1ccccc1`, the growth is 18.9%.

On to `CCNc1nnnn1CC`, for which the growth is 110%. Consider `NNc1cccc([N+](=O)[O-])c1`, for which the growth is 93.6%.

Regarding `O=[N+]([O-])C=C(c1ccccc1)c1ccccc1`, the growth is 76.6%. Take `CN(C)c1ccc(C(C#N)(c2ccccc2)c2ccc(N(C)C)cc2)cc1`: the growth was 72.9%. Consider `CCCCCCC1N=C(N)N=C(N)N1c1cccc(Cl)c1` (stereo not given), for which the growth was 25.2%. Take `CCC(C)(O)Cc1ccc(Cl)cc1` (stereo not given): the growth is 98.5%.

As to `COC(=O)[C@]1(C)CCC[C@]2(C)c3ccc(C(C)C)cc3C(=O)[C@@H](Br)[C@@H]12`, the growth was 116%. In the case of `CCC(=O)c1cc([N+](=O)[O-])c(Br)s1`, the growth was 108%.

Consider `CC(=O)OC1CC2CCC1(C)C2(C)C` (stereo not given), for which the growth was 112%. In the case of `NNc1ccc(Cl)cc1Cl`, the growth is 88.7%. As to `CCCCCCCCC(C)C(=O)N1CCCC1C(=O)N1C(CC(=O)CC)CC(C)CC1C(=O)NC(C)C(=O)NC(C)(C)C(=O)NC(C)(C)C(=O)NC(C(=O)NC(C)C(=O)NC(C)(C)C(=O)NC(C)(C)C(=O)NC(C)CN(C)CCO)C(C)CC` (stereo not given) (X4-P[X5]A[Aib][Aib]IA[Aib][Aib]-X6; configuration not given here), the growth is -80.3% (active). For the molecule `Cc1ccc(Nc2ccc(O)c3c2C(=O)c2c(O)ccc(Nc4ccc(C)cc4)c2C3=O)cc1`, the growth was 113%.

Consider `Cc1cc(N/N=C/c2ccccn2)nc2ccccc12`, for which the growth was 15.1%. On to `CN(C)CCN(C)CC(C)(C)C(=O)/C=C/c1ccc(Cl)c(Cl)c1`, for which the growth was -96% [100 µM] (active). For `CN=C(N)N/N=C(\c1ccccc1)c1ccc(Br)cc1`, the growth was 21.5%. `CC(O)C(O)C(O)C(O)C(O)C(=O)NNc1ccccc1` (stereo not given): the growth was 105%. As to `Cc1cc2nc(CC(=O)c3ccncc3)c(=O)[nH]c2cc1C`, the growth was 88.9%. Regarding `CCC[CH2][Sn]1([CH2]CCC)[O]C2C(CO)OC(n3ccc(N)nc3=O)C2[O]1` (stereo not given), the growth is -85.2% (active). `Cc1cc(C)c([I+]c2c(C)cc(C)cc2C)c(C)c1`: the growth is -86.4% (active). Turning to `CCCCCCCCCCCCCCCCCC1=NCCCN1CCO`, the growth was 99.9%. As for `O=C1C=CC(=O)N1c1cccc2c1CCCC2`, the figure is 112%. Take `Cc1ccc(/C=C2\CNC/C(=C\c3ccc(C)cc3)C2=O)cc1`: the growth was -72.2% (active). As for `COc1cc(OC)c(/C=C/c2c3ccccc3cc[n+]2C)c(OC)c1`, the figure is 17.8%; as for `CCCCCCCCC(=O)OCCCC(CCC(CCC1CCCO1)OC(=O)CCCCCCCC)OC(=O)CCCCCCCC` (stereo not given), 92.7%. Regarding `O=C(O)c1cccc2cccc(-c3c4ccc(=O)c(O)c-4oc4c(O)c(O)ccc34)c12`, the growth was 93.8%. As to `CCc1cnc2ccccc2c1/C=C/c1ccc(N(C)C)cc1`, the growth was 49.8%. `O=C1/C(=C/c2ccccc2)CCC/C1=C\c1ccccc1`: the growth is 80.5%. As for `O=C1C=CC(=O)c2c(O)c(CO)c(CO)c(O)c21`, the figure is 97%; as for `CC(C)Nc1ccc(Nc2ccc(NC(C)C)cc2)cc1`, 53.2%; as for `CC(C)N=C(N)/N=C(\N)Nc1ccc2ccc3ccccc3c2c1`, -55.3% (active).

As for `CC(C)(C)c1ccc(CCO)cc1`, the growth is 86.1%.

These data come from PubChem BioAssay (NCI).
